These results are taken from paper PMC7862700, “An all-to-all approach to the identification of sequence-specific readers for epigenetic DNA modifications on cytosine”.

Assay in all cases: DAPPL (digital affinity profiling via proximity ligation, sequencing); 10 mM Tris-HCl pH 7.5, 50 mM NaCl, 1 mM DTT, 4% glycerol, room temperature, 30 min; GST-TFs on glutathione beads, 16-mer random dsDNA library, 0.1% formaldehyde crosslink after washing; high values mean tight binding
The target in one experiment is T1, FLI1 (Homo sapiens, UniProt Q01543 1-452).
T1 sequence: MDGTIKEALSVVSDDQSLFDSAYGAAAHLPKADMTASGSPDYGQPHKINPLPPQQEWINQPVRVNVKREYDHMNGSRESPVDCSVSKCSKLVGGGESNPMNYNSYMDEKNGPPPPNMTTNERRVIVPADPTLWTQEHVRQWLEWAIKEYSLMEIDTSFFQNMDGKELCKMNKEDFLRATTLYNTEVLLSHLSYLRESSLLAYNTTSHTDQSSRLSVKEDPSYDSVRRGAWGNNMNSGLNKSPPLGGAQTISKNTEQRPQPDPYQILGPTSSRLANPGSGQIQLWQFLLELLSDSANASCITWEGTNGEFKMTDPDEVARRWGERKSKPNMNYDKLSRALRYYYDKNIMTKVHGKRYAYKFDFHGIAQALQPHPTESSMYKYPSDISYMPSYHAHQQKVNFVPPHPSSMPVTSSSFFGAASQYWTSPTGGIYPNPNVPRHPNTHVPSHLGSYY
The settings on record: protein: recombinant; tags: N-terminal GST; dsDNA, one strand shown. The gist of the method:
(§1)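 Beads coated with glutathione captured GST-fused human transcription factors that had been expressed in yeast, and the factors were then given DNA barcodes and pooled with a tag-only sample. The pools were incubated with 200 nmole of a random double-stranded 16-mer DNA library in Tris/NaCl/DTT/glycerol buffer for 30 min at room temperature, washed, crosslinked with 0.1% formaldehyde and proximity-ligated with BsaI/T4 ligase at 37 °C for 1 h. PCR amplification and Illumina NextSeq500 sequencing came last. Binding signal is each hexamer's read frequency for a factor divided by its frequency for the tag-only sample.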

For a further experiment, the target named is T2, ELK1 (Homo sapiens, UniProt P19419 1-428).
T2 sequence: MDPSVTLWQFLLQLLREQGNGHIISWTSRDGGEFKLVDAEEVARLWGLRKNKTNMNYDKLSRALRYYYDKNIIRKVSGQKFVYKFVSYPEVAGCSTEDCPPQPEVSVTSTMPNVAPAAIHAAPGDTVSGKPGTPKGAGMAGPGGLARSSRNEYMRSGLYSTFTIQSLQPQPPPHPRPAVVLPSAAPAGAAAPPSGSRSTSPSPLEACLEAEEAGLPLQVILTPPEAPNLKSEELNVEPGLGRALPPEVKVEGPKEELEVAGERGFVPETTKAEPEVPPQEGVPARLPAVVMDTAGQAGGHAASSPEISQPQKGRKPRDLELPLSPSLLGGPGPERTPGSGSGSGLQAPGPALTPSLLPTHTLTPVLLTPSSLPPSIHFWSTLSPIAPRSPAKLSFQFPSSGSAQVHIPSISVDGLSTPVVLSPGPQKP
The settings on record: protein: recombinant; tags: N-terminal GST; dsDNA, one strand shown. In a few lines: as §1

Another experiment addresses T3, GABPA (Homo sapiens, UniProt Q06546 1-454).
T3 sequence: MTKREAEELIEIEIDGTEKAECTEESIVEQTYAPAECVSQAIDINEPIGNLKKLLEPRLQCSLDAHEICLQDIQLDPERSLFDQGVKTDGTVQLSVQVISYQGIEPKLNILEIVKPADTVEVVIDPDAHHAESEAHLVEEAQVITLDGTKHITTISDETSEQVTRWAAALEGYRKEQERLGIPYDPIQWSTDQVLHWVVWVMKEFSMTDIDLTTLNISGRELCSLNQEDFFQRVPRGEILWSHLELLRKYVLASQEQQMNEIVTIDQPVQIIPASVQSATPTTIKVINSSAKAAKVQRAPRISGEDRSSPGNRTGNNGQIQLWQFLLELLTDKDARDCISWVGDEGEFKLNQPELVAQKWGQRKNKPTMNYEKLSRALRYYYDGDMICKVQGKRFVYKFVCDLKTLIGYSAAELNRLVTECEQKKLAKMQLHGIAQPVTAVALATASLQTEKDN
As to conditions: protein: recombinant; tags: N-terminal GST; dsDNA, one strand shown. In a few lines:
as §1

In the next experiment the target is T4, ERG (Homo sapiens, UniProt P11308 1-479).
T4 sequence: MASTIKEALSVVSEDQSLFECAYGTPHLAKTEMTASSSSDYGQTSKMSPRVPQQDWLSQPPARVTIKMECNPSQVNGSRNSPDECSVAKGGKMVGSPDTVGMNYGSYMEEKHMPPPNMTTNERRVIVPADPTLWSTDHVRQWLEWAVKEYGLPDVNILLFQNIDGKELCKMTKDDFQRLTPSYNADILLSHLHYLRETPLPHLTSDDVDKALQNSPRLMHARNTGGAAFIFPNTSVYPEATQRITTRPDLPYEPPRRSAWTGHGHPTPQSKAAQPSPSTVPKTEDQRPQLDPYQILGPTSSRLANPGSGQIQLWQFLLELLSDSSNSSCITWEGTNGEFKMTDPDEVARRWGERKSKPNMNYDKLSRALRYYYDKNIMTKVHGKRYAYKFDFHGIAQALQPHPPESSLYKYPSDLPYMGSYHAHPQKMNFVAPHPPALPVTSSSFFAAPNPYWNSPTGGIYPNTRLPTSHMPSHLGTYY
The settings on record: protein: recombinant; tags: N-terminal GST; dsDNA, one strand shown. In a few lines: as §1

A further experiment deals with ELF1 (Homo sapiens, UniProt P32519 1-619). As to conditions: protein: recombinant; tags: N-terminal GST; dsDNA, one strand shown. In a few lines:
as §1

A further experiment addresses T5, EHF (Homo sapiens, UniProt Q9NZC4 1-300).
T5 sequence: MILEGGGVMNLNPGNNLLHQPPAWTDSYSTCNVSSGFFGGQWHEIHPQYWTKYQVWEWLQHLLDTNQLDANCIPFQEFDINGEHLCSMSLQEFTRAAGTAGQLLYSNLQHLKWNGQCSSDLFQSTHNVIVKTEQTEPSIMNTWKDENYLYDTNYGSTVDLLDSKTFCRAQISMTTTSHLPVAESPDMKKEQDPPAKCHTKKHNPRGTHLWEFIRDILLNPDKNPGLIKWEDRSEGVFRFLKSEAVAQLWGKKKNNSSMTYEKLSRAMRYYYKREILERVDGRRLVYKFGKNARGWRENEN
As to conditions: protein: recombinant; tags: N-terminal GST; dsDNA, one strand shown. The gist of the method: as §1

Another experiment deals with SPI1 (Homo sapiens, UniProt P17947 1-270). The settings on record: protein: recombinant; tags: N-terminal GST; dsDNA, one strand shown. The gist of the method:
as §1

A further experiment addresses SPIB (Homo sapiens, UniProt Q01892 1-262). The settings on record: protein: recombinant; tags: N-terminal GST; dsDNA, one strand shown. The gist of the method: as §1
For another experiment, the target named is T6, ELK3 (Homo sapiens, UniProt P41970 1-407).
T6 sequence: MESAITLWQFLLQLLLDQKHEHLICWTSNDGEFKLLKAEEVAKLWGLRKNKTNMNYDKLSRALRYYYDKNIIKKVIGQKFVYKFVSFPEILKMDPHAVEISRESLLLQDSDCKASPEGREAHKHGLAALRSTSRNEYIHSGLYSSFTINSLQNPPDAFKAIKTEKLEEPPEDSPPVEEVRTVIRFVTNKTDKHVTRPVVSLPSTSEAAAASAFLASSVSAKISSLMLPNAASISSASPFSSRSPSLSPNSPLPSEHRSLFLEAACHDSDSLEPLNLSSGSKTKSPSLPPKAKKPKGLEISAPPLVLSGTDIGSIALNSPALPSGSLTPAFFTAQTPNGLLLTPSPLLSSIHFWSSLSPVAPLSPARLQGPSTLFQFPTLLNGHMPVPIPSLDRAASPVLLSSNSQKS
The settings on record: protein: recombinant; tags: N-terminal GST; dsDNA, one strand shown. In a few lines:
as §1

In a further experiment the target is T7, FEV (Homo sapiens, UniProt Q99581 1-238).
T7 sequence: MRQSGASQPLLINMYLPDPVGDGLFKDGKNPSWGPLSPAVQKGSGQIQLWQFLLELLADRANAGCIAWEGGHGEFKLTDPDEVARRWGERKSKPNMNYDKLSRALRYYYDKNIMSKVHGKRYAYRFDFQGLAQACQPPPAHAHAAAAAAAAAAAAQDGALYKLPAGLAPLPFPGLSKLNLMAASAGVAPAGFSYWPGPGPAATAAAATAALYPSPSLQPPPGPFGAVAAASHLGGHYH
As to conditions: protein: recombinant; tags: N-terminal GST; dsDNA, one strand shown. In a few lines: as §1

Another experiment deals with ETV5 (Homo sapiens, UniProt P41161 1-510). The settings on record: protein: recombinant; tags: N-terminal GST; dsDNA, one strand shown. The gist of the method: as §1
The target in the next experiment is HSF1 (Homo sapiens, UniProt Q00613 1-529). The settings on record: protein: recombinant; tags: N-terminal GST; chain copies: 3; dsDNA, one strand shown. The gist of the method: as §1
The target in another experiment is T8, SPIC (Homo sapiens, UniProt Q8N5J4 1-248).
T8 sequence: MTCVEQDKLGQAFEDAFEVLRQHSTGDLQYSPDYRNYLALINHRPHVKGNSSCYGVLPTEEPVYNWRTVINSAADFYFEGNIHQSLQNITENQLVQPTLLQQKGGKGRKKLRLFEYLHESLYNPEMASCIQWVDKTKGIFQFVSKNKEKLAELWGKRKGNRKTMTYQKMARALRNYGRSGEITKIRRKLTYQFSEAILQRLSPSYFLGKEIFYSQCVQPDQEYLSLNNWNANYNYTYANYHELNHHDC
As to conditions: protein: recombinant; tags: N-terminal GST; dsDNA, one strand shown. In a few lines: as §1

A further experiment deals with ELF4 (Homo sapiens, UniProt Q99607 1-663). The settings on record: protein: recombinant; tags: N-terminal GST; dsDNA, one strand shown. In a few lines:
as §1

A further experiment has as its target T9, ELK4 (Homo sapiens, UniProt P28324-2 1-405).
T9 sequence: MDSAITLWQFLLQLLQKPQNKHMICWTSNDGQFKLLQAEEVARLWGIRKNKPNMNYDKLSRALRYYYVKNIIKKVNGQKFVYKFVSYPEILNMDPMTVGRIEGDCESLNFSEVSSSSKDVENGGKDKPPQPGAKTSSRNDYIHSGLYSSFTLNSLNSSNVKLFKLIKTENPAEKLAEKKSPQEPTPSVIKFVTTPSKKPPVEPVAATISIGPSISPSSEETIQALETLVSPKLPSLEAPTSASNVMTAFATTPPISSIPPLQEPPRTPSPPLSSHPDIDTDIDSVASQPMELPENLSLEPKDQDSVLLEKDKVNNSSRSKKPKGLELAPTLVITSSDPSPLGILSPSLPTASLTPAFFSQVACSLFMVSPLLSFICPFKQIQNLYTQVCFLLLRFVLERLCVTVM
As to conditions: protein: recombinant; tags: N-terminal GST; dsDNA, one strand shown. In a few lines: as §1

Another experiment concerns the target CRX (Homo sapiens, UniProt O43186 1-299). As to conditions: protein: recombinant; tags: N-terminal GST; dsDNA, one strand shown. In a few lines: as §1
The target of a further experiment is ETV1 (Homo sapiens, UniProt P50549 1-477). The settings on record: protein: recombinant; tags: N-terminal GST; dsDNA, one strand shown. The gist of the method: as §1
Sequence of ETV1 (P50549 whole entry): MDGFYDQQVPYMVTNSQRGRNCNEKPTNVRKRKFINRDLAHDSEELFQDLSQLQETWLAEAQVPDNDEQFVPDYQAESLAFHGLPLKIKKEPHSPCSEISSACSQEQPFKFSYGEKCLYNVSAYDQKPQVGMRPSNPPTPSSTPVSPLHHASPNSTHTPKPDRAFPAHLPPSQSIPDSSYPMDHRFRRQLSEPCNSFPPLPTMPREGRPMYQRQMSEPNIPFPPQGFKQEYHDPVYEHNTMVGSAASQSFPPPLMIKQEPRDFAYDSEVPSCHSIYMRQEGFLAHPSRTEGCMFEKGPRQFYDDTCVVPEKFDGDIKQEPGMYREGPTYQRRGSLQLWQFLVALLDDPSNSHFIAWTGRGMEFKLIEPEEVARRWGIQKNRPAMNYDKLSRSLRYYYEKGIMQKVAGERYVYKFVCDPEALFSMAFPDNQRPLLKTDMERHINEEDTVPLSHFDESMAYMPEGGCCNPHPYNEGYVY

Sequence of ETV5 (P41161 whole entry): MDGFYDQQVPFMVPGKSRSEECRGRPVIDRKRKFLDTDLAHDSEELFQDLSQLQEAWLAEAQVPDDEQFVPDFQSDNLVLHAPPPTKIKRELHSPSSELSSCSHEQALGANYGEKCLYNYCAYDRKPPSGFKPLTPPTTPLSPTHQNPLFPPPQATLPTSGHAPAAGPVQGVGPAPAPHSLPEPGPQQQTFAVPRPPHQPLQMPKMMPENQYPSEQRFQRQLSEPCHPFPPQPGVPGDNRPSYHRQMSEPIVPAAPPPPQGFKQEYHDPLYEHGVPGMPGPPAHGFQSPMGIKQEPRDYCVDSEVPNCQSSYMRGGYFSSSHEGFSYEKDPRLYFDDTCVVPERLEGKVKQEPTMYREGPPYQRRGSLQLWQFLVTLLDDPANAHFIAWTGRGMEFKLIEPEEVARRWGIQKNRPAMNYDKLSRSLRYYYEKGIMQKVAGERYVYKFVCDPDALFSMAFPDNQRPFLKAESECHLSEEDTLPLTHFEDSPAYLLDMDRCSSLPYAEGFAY
Sequence of ELF1 (P32519 whole entry): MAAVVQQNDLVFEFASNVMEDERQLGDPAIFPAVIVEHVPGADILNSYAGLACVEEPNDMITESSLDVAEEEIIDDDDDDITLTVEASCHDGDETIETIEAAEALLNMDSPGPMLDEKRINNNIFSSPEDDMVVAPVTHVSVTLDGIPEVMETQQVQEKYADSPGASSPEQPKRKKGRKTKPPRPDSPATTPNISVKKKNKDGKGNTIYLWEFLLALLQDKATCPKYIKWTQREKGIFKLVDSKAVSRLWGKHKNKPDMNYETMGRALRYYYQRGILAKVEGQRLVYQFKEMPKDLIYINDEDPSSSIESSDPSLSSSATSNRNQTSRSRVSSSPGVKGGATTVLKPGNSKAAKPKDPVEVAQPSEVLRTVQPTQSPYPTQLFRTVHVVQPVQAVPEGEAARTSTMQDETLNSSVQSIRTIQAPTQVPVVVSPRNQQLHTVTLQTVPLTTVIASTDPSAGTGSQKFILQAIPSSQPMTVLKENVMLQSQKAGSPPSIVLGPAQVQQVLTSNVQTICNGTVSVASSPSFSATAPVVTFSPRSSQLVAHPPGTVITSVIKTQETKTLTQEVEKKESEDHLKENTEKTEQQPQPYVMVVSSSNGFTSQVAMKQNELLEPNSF
Sequence of HSF1 (Q00613 whole entry): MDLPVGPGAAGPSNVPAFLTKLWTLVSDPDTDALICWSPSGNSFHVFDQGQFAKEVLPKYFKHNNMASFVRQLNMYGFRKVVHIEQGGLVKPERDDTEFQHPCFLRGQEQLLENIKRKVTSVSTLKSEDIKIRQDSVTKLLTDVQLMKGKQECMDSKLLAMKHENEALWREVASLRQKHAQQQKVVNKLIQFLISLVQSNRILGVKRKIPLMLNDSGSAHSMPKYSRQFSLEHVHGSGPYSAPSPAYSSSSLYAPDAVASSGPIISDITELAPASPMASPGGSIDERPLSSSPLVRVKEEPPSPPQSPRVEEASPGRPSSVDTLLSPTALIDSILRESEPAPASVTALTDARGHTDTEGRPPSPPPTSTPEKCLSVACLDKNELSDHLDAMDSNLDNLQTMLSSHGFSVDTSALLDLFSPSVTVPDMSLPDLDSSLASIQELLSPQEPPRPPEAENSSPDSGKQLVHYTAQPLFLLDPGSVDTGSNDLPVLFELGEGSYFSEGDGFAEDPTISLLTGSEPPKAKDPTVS
Sequence of CRX (O43186 whole entry): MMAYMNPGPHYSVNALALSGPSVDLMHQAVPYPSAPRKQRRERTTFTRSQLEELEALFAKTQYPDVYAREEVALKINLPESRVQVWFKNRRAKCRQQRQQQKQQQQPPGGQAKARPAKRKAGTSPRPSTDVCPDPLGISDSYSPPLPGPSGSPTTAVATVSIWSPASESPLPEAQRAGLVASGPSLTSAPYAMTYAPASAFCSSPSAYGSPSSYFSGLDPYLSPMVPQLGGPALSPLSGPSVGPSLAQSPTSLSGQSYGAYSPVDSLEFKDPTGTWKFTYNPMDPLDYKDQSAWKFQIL
Sequence of SPIB (Q01892 whole entry): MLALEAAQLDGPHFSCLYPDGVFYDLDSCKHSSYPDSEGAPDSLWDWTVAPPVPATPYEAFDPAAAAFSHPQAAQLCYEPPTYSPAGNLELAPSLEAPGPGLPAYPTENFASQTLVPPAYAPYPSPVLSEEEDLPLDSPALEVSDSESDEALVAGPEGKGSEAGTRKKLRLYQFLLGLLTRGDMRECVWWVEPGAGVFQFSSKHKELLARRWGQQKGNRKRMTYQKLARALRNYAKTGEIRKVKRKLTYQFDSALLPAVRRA
Sequence of ELF4 (Q99607 whole entry): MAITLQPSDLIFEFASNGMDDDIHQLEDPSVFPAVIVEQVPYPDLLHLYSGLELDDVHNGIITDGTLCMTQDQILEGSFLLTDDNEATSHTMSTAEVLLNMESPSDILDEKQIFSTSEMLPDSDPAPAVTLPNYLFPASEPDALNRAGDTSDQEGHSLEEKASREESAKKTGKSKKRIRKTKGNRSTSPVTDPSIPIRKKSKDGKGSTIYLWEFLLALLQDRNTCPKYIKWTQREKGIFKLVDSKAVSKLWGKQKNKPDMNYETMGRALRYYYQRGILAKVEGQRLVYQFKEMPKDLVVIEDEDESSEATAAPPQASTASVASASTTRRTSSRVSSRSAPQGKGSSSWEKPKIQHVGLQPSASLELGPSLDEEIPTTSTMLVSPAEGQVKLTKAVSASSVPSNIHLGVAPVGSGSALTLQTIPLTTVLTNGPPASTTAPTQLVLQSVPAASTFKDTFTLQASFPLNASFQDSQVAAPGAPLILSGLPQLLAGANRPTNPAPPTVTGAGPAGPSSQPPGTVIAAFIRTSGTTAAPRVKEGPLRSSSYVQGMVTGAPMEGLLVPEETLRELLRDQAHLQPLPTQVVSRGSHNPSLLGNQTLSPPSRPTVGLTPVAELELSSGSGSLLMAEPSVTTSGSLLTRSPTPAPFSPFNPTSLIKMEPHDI

In the case of TAACTC, the binding signal was 1.3 fold enrichment (6-mer frequency, TF over GST control) in the experiment with FLI1; 1.22 fold enrichment (6-mer frequency, TF over GST control) with ELK1; 1.23 fold enrichment (6-mer frequency, TF over GST control) with GABPA; 1.11 fold enrichment (6-mer frequency, TF over GST control) in the experiment with ERG; 1.29 fold enrichment (6-mer frequency, TF over GST control) in the experiment with ELF1; 1.16 fold enrichment (6-mer frequency, TF over GST control) with EHF. Further, the binding signal is 1.18 fold enrichment (6-mer frequency, TF over GST control) with SPI1; 1.21 fold enrichment (6-mer frequency, TF over GST control) with SPIB; 1.18 fold enrichment (6-mer frequency, TF over GST control) with ELK3; 1.1 fold enrichment (6-mer frequency, TF over GST control) in the experiment with FEV; 1.21 fold enrichment (6-mer frequency, TF over GST control) with ETV5; 1.34 fold enrichment (6-mer frequency, TF over GST control) in the experiment with HSF1. The binding signal with SPIC was 1.25 fold enrichment (6-mer frequency, TF over GST control); in the experiment with ELF4 it was 1.29 fold enrichment (6-mer frequency, TF over GST control); in the experiment with ELK4, 1.34 fold enrichment (6-mer frequency, TF over GST control); with CRX it was 1.58 fold enrichment (6-mer frequency, TF over GST control); with ETV1 it was 1.23 fold enrichment (6-mer frequency, TF over GST control).
